This is part of a sample that, as a whole, favours compounds with a hit. Of some 79,000 tested, about 15% had one in any assay. Unmarked numbers belong to inactive results. Activity calls are given as the source filed them. Rule as the data show it: active = growth inhibition above about 70%; inactive = the rest.

The values below come from PubChem BioAssay (NCI).

The nature of experiment [1]: NCI Yeast Anticancer Drug Screen. Data for the rad50 strain (AID 155).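 Also: 0% = growth of vehicle-only cultures of the same strain.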 As to conditions: S. cerevisiae rad50 strain growth inhibition, hits give high values. A digest of the protocol: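 Compounds were tested on a yeast strain with an engineered DNA damage repair alteration; the reported value is growth inhibition normalised to vehicle treatment.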
Experiment [2] is described as follows: NCI Yeast Anticancer Drug Screen. Data for the mec2-1 strain (AID 157). As to conditions: S. cerevisiae mec2-1 strain, hits give high values. A digest of the protocol:
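Cells of the genetically defined mec2-1 yeast strain are incubated with test compound. Inhibition of growth is calculated against vehicle-treated controls.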

Experiment [3] can be described thus: NCI Yeast Anticancer Drug Screen. Data for the sgs1 mgt1 strain (AID 161).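 Also: 0% = growth of cultures given vehicle only.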 As to conditions: S. cerevisiae sgs1 mgt1 strain, hits give high values. In short, it runs like this: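 Read-out: growth inhibition vs vehicle controls. Cells: mutant yeast strain deficient in DNA damage repair.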
The nature of experiment [4]: NCI Yeast Anticancer Drug Screen. Data for the cln2 rad14 strain (AID 165).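 Also: 0% = growth equal to vehicle treated cultures.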 The following applies: S. cerevisiae cln2 rad14 strain, hits give high values. In short, it runs like this: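 The screen exposed genetically defined yeast (cln2 rad14) to test compounds and scored growth inhibition relative to vehicle-treated controls.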
A short description of experiment [5]: NCI Yeast Anticancer Drug Screen. Data for the bub3 strain (AID 167). As to conditions: S. cerevisiae bub3 mutant strain, hits give high values. A digest of the protocol:
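Growth of a checkpoint-deficient yeast mutant is measured after compound exposure. Values represent inhibition relative to vehicle.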

Experiment [6] can be described thus: NCI Yeast Anticancer Drug Screen. Data for the mlh1 rad18 strain (AID 175). As to conditions: S. cerevisiae mlh1 rad18 strain growth inhibition, hits give high values. In short, it runs like this: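 Compound-treated yeast growth, normalised to vehicle controls. Strain bears defined DNA repair mutations.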
Setting [7] is: at 5.0 µM (retest, dose inferred, filed as 0.5).
Where [8] appears, read: at 50.0 µM (retest, dose inferred, filed as 5.0).

On to `O=C(/C=C(/c1ccccc1)P(=O)(c1ccccc1)c1ccccc1)c1ccccc1`, for which the growth inhibition in experiment [1] (setting [7]) was -2%; in experiment [1] (setting [8]), 97% (active); in experiment [1] (at 50.0 µM) it was 97.9% (active); in experiment [2] (setting [7]), -15%; in experiment [2] (setting [8]), 97% (active); in experiment [2] (at 50.0 µM), 98.6% (active). Also, the growth inhibition in experiment [3] (setting [7]) was -5%; in experiment [3] (setting [8]), 97% (active); in experiment [3] (at 50.0 µM) it was 98.8% (active); in experiment [4] (setting [7]), -4%; in experiment [4] (setting [8]) it was 71% (active); in experiment [4] (at 50.0 µM), 97.8% (active). Besides, the growth inhibition was -5% in experiment [5] (setting [7]); 86% (active) in experiment [5] (setting [8]); 97.8% (active) in experiment [5] (at 50.0 µM); 15% in experiment [6] (setting [7]); 99% (active) in experiment [6] (setting [8]); 98.6% (active) in experiment [6] (at 50.0 µM).

In the case of `O=[N+]([O-])/C=C/c1ccco1`, the growth inhibition in experiment [1] (setting [7]) was 59%; in experiment [1] (setting [8]), 99% (active); in experiment [1] (at 50.0 µM), 99.5% (active); in experiment [2] (setting [7]), 9%; in experiment [2] (setting [8]), 100% (active); in experiment [2] (at 50.0 µM) it was 99.3% (active). For the same compound, the growth inhibition in experiment [3] (setting [7]) was 16%; in experiment [3] (setting [8]) it was 100% (active); in experiment [3] (at 50.0 µM), 88.8% (active); in experiment [4] (setting [7]), 8%; in experiment [4] (setting [8]) it was 99% (active); in experiment [4] (at 50.0 µM) it was 98.5% (active). Besides, the growth inhibition in experiment [5] (setting [7]) is 3%; in experiment [5] (setting [8]) it was 99% (active); in experiment [5] (at 50.0 µM), 98.9% (active); in experiment [6] (setting [7]), 22%; in experiment [6] (setting [8]), 99% (active); in experiment [6] (at 50.0 µM), 98.9% (active).

Consider `CC(C)(Br)C(=O)/C=C/c1ccc(Cl)cc1`, for which the growth inhibition is 92% (active) in experiment [1] (setting [7]); 100% (active) in experiment [1] (setting [8]); 99.5% (active) in experiment [1] (at 50.0 µM); 92% (active) in experiment [2] (setting [7]); 100% (active) in experiment [2] (setting [8]); 99.7% (active) in experiment [2] (at 50.0 µM). In addition, the growth inhibition in experiment [3] (setting [7]) was 94% (active); in experiment [3] (setting [8]), 99% (active); in experiment [3] (at 50.0 µM), 99.6% (active); in experiment [4] (setting [7]), 89% (active); in experiment [4] (setting [8]) it was 100% (active); in experiment [4] (at 50.0 µM) it was 99.7% (active). Besides, the growth inhibition in experiment [5] (setting [7]) was 38%; in experiment [5] (setting [8]), 99% (active); in experiment [5] (at 50.0 µM), 99.3% (active); in experiment [6] (setting [7]), 97% (active); in experiment [6] (setting [8]), 100% (active); in experiment [6] (at 50.0 µM) it was 99.4% (active).

With `COc1cccc2c1C(=O)c1c(O)c3c(c(O)c1C2=O)CC(O)(C(=O)CO)CC3OC1CC(N)C(O)C(C)O1.[Cl][Pt+2][Cl].[NH2-].[NH2-]` (stereo not given), the growth inhibition was 12% in experiment [1] (setting [7]); 85% (active) in experiment [1] (setting [8]); 74.5% (active) in experiment [1] (at 50.0 µM); 9% in experiment [2] (setting [7]); 47% in experiment [2] (setting [8]); 49.5% in experiment [2] (at 50.0 µM). Further, the growth inhibition was 11% in experiment [3] (setting [7]); 83% (active) in experiment [3] (setting [8]); 78% (active) in experiment [3] (at 50.0 µM); 8% in experiment [4] (setting [7]); 87% (active) in experiment [4] (setting [8]); 43.5% in experiment [4] (at 50.0 µM). The growth inhibition in experiment [5] (setting [7]) was 0%; in experiment [5] (setting [8]), 56%; in experiment [5] (at 50.0 µM), 34.5%; in experiment [6] (setting [7]), 29%; in experiment [6] (setting [8]) it was 94% (active); in experiment [6] (at 50.0 µM), 88.7% (active).

Take `Cc1ccc2c(c1)CSCCO2`: the growth inhibition in experiment [1] (setting [7]) was 86% (active); in experiment [1] (setting [8]), 99% (active); in experiment [1] (at 50.0 µM) it was 99.3% (active); in experiment [2] (setting [7]), 87% (active); in experiment [2] (setting [8]) it was 100% (active); in experiment [2] (at 50.0 µM), 99.7% (active). Further, the growth inhibition in experiment [3] (setting [7]) was 87% (active); in experiment [3] (setting [8]), 99% (active); in experiment [3] (at 50.0 µM), 99.5% (active); in experiment [4] (setting [7]) it was 50%; in experiment [4] (setting [8]), 100% (active); in experiment [4] (at 50.0 µM), 99.3% (active). In addition, the growth inhibition was 90% (active) in experiment [5] (setting [7]); 99% (active) in experiment [5] (setting [8]); 99.5% (active) in experiment [5] (at 50.0 µM); 92% (active) in experiment [6] (setting [7]); 99% (active) in experiment [6] (setting [8]); 99.5% (active) in experiment [6] (at 50.0 µM).

As for `COc1ccc(OC)c(/C=C/c2ccnc3ccccc23)c1`, the growth inhibition was -3% in experiment [1] (setting [7]); 98% (active) in experiment [1] (setting [8]); 96.3% (active) in experiment [1] (at 50.0 µM); -1% in experiment [2] (setting [7]); 97% (active) in experiment [2] (setting [8]); 95.3% (active) in experiment [2] (at 50.0 µM). For the same compound, the growth inhibition was -2% in experiment [3] (setting [7]); 98% (active) in experiment [3] (setting [8]); 97.2% (active) in experiment [3] (at 50.0 µM); -4% in experiment [4] (setting [7]); 97% (active) in experiment [4] (setting [8]); 94.3% (active) in experiment [4] (at 50.0 µM). The growth inhibition in experiment [5] (setting [7]) was -1%; in experiment [5] (setting [8]) it was 97% (active); in experiment [5] (at 50.0 µM), 95% (active); in experiment [6] (setting [7]) it was -2%; in experiment [6] (setting [8]), 97% (active); in experiment [6] (at 50.0 µM) it was 95.6% (active).

For the compound `CCOC(=O)/C(C#N)=C/c1ccccc1Br`, the growth inhibition was 11% in experiment [1] (setting [7]); 18% in experiment [1] (setting [8]); 50% in experiment [1] (at 50.0 µM); -19% in experiment [2] (setting [7]); 3% in experiment [2] (setting [8]); 20.4% in experiment [2] (at 50.0 µM). The growth inhibition in experiment [3] (setting [7]) was 7%; in experiment [3] (setting [8]) it was 13%; in experiment [3] (at 50.0 µM), -0.75%; in experiment [4] (setting [7]), 39%; in experiment [4] (setting [8]) it was 17%; in experiment [4] (at 50.0 µM), 3.6%. Besides, the growth inhibition in experiment [5] (setting [7]) was 31%; in experiment [5] (setting [8]), 20%; in experiment [5] (at 50.0 µM), 1.2%; in experiment [6] (setting [7]) it was -9%; in experiment [6] (setting [8]), -4%; in experiment [6] (at 50.0 µM), 6.6%.

Turning to `CC(O)C1CCCC[N+]1(C)C` (stereo not given), the growth inhibition is 1% in experiment [1] (setting [7]); -3% in experiment [1] (setting [8]); 0.05% in experiment [1] (at 50.0 µM); 5% in experiment [2] (setting [7]); 8% in experiment [2] (setting [8]); -6.9% in experiment [2] (at 50.0 µM). For the same compound, the growth inhibition in experiment [3] (setting [7]) is -1%; in experiment [3] (setting [8]) it was -36%; in experiment [3] (at 50.0 µM), 51.5%; in experiment [4] (setting [7]) it was -5%; in experiment [4] (setting [8]), -6%; in experiment [4] (at 50.0 µM), -7.6%. Also, the growth inhibition was -11% in experiment [5] (setting [7]); -8% in experiment [5] (setting [8]); 9.45% in experiment [5] (at 50.0 µM); -17% in experiment [6] (setting [7]); -3% in experiment [6] (setting [8]); -18.6% in experiment [6] (at 50.0 µM).

`CC1(C)N([O-])[N+](=O)C1(Br)c1ccccc1` (stereo not given): the growth inhibition is 22% in experiment [1] (setting [7]); 99% (active) in experiment [1] (setting [8]); 86.7% (active) in experiment [1] (at 50.0 µM); 17% in experiment [2] (setting [7]); 100% (active) in experiment [2] (setting [8]); 93.8% (active) in experiment [2] (at 50.0 µM). In addition, the growth inhibition in experiment [3] (setting [7]) is -6%; in experiment [3] (setting [8]), 95% (active); in experiment [3] (at 50.0 µM), 92.6% (active); in experiment [4] (setting [7]), 8%; in experiment [4] (setting [8]), 64%; in experiment [4] (at 50.0 µM), 90.2% (active). The growth inhibition in experiment [5] (setting [7]) is -24%; in experiment [5] (setting [8]), 96% (active); in experiment [5] (at 50.0 µM), 87.5% (active); in experiment [6] (setting [7]) it was 25%; in experiment [6] (setting [8]) it was 99% (active); in experiment [6] (at 50.0 µM) it was 84.5% (active).

In the case of `c1nc(N2CCOCC2)c2[nH]cnc2n1`, the growth inhibition in experiment [1] (setting [7]) was 5%; in experiment [1] (setting [8]), -5%; in experiment [1] (at 50.0 µM) it was 22.1%; in experiment [2] (setting [7]) it was -1%; in experiment [2] (setting [8]) it was -7%; in experiment [2] (at 50.0 µM), 8.05%. Moreover, the growth inhibition in experiment [3] (setting [7]) is 0%; in experiment [3] (setting [8]), 4%; in experiment [3] (at 50.0 µM) it was 12.2%; in experiment [4] (setting [7]), -1%; in experiment [4] (setting [8]), -13%; in experiment [4] (at 50.0 µM), 36.5%. For the same compound, the growth inhibition in experiment [5] (setting [7]) was -2%; in experiment [5] (setting [8]), 8%; in experiment [5] (at 50.0 µM), -5.75%; in experiment [6] (setting [7]) it was 5%; in experiment [6] (setting [8]), 5%; in experiment [6] (at 50.0 µM) it was 17.4%.
